Compound activity: PubChem, NMMLSC
Rows were chosen to be rich in hits. Some 1.1% of all compounds tested hit in one or more screens of this group.
AGP1-GFP MLPCN: yeast TOR pathway AGP1-GFP modulation; S. cerevisiae AGP1-GFP multiplex flow cytometry, 3 h; GFP as percent of DMSO wells; GFP response vs DMSO, % at 10 µM; 320,000 compounds, 0.02% hits;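 active = GFP response relative to DMSO above a set limit, near screen average plus 3 SD, cut at about 150% in these data; inconclusive = fewer than 70 cells counted for the yeast strain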;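 also: median GFP channel fluorescence of the gated AGP1 strain per well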
RPL19A-GFP yeast: yeast TOR pathway RPL19A-GFP modulation; S. cerevisiae RPL19A-GFP strain, flow cytometry, 3 h; stronger effect = lower value; percent response vs DMSO, % at 10 µM; 330,000 compounds, 0.3% hits; AID 2025;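 active = percent response vs DMSO below 50%; inconclusive = fewer than 70 events counted for the yeast strain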;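 also: median channel GFP fluorescence of the barcoded RPL19A-GFP strain; ratio of sample median GFP to plate DMSO average so 100% = DMSO; lower means less RPL19A-GFP as with rapamycin TOR inhibition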
LAP4-GFP MLPCN: alters LAP4-GFP fluorescence in TOR pathway yeast screen; S. cerevisiae LAP4-GFP multiplex, flow cytometry GFP, 3 h; median GFP as percent of DMSO wells; GFP response vs DMSO, % at 10 µM; 320,000 compounds, 0.34% hits; AID 2023;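 active = GFP response vs DMSO above a set limit, about the screen mean plus 3 SD, cut at about 150% in these data; inconclusive = under 70 cell events counted for the yeast strain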
CIT2 TOR yeast: alters CIT2-GFP fluorescence in TOR pathway yeast screen; S. cerevisiae CIT2-GFP strain, flow cytometry, 3 h; 100 means same as DMSO wells; GFP response vs DMSO, % at 10 µM; 320,000 compounds, 0.065% hits; AID 2029;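 active = GFP response relative to DMSO above a set limit, near the screen mean plus 3 SD, cut at about 150% in these data; inconclusive = Fewer than 70 cells measured for a yeast strain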;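 also: ratio of well median GFP fluorescence to mean of DMSO wells on the plate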
MEP2-GFP yeast: yeast TOR pathway MEP2-GFP modulation; S. cerevisiae MEP2-GFP strain, flow cytometry GFP, 3 h; 100% = DMSO control level; GFP response vs DMSO, % at 10 µM; 330,000 compounds, 0.51% hits; AID 2016;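 active = GFP response versus DMSO above a set limit, roughly screen mean plus 3 SD, cut at about 180% in these data; inconclusive = fewer than 70 cells counted for a yeast strain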;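 also: median GFP fluorescence of the barcode-gated MEP2-GFP cells per well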
VLA-4 inh: inhibition in a human VLA-4 binding assay | P13612 | VLA-4 expressing cells, ligand binding flow cytometry | inhibition, % (about 7 µM as worked out from the volumes in the protocol) | 330,000 compounds, 0.2% hits | AID 2557; in the data active = inhibition above about 50%
Target sequence (P13612 whole entry, looked up): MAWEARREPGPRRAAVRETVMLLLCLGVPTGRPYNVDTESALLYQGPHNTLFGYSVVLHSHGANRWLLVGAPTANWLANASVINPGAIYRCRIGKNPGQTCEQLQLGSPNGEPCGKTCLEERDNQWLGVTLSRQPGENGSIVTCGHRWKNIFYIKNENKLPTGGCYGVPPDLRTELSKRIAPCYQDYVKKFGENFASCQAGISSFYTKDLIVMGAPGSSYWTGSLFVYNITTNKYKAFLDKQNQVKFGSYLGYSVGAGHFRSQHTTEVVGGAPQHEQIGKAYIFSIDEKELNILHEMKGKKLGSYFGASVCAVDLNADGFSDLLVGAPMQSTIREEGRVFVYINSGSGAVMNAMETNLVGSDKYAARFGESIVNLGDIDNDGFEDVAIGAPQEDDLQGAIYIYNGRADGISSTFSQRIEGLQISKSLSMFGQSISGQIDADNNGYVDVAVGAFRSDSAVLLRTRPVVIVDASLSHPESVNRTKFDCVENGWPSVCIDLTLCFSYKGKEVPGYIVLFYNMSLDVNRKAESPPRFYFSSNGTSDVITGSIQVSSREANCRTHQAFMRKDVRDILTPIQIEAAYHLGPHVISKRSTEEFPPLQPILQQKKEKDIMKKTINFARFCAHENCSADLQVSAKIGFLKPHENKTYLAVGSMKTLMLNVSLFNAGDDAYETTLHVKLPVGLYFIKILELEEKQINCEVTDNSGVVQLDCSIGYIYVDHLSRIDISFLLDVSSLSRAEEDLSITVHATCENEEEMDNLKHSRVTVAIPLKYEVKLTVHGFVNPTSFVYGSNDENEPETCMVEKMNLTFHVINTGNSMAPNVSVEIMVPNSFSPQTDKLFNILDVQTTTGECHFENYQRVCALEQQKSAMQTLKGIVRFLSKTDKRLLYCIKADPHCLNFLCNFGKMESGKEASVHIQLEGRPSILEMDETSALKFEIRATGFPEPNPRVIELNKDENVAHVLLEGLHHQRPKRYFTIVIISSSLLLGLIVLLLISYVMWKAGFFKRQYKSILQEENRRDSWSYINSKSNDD
Active calls of the source: *; i = inactive; ? = inconclusive; · = no result given; [ ] = dose if it differs, or a comment.

SMILES	AGP1-GFP MLPCN	RPL19A-GFP yeast	LAP4-GFP MLPCN	CIT2 TOR yeast	MEP2-GFP yeast	VLA-4 inh
Cc1c(C)c2ccc(OCC(=O)Nc3ccccn3)cc2oc1=O	111	109	113	113	112	11
COc1ccccc1CN(C)C(=O)c1ccc(S(=O)(=O)Nc2c(C)n(C)n(-c3ccccc3)c2=O)cc1	105	97	102	100	104	3
O=C(CNc1ccccc1)N/N=C/c1ccc([N+](=O)[O-])cc1	106	104	110	102	108	62*
CC(CN1CCN(C)CC1)OC(=O)c1cccc(F)c1 (configuration not stated)	91	105	96	98	110	0
Cc1ccc(N/N=C2\CS(=O)(=O)N(C)c3ccsc32)cc1	97	101	117	92	97	12
COC(=O)c1cc(S(=O)(=O)C(C)C)c(S(C)=O)s1 (configuration not stated)	?	32*[may fluoresce violet]	78	?	435*[may fluoresce violet]	0
Cc1cccc(OCc2nnc(SCC(=O)N3c4ccccc4CCc4ccccc43)o2)c1	26	51	115	?	946*[may fluoresce violet]	9
COc1ccccc1N=c1oc2cc(O)ccc2cc1C(N)=O	?	15*[may fluoresce violet]	94	?	298*[may fluoresce violet]	-26
O=c1c2ccc([N+](=O)[O-])c3cccc(c32)c2nc3ccccc3n12	108	106	148	119	183*	-207
CCOc1ccccc1NC(=O)NCc1cccnc1	?	18*[may fluoresce violet]	69	?	271*[may fluoresce violet]	0
CCOC(=O)C1(Cc2cccc(F)c2)CCN(C(=O)c2ccoc2C)CC1	49	85	124	69	99	6
O=S(=O)(NCC(c1ccc2c(c1)OCO2)N1CCOCC1)c1ccccc1 (configuration not stated)	109	101	102	104	106	9
O=C(N/N=C/c1sc(=O)n(Cc2ccc(Br)cc2)c1Cl)c1ccco1	?	52	56	?	238*[may fluoresce violet]	30
NN(CCO)C(=S)Nc1ccc(Cl)cc1	98	100	92	103	93	-10
Cc1ccc(S(=O)(=O)NNC(=O)c2sc(NS(=O)(=O)c3ccccc3)nc2C)cc1	?	57	85	?	494*[may fluoresce violet]	4
Nc1ncnc2c1ncn2[C@@H]1O[C@H](CO)[C@@H](O)[C@H]1O	94	98	106	100	92	1
CCOC(=O)C1CCN(C(=O)c2cc3c(=O)n4ccccc4nc3s2)CC1	87	98	84	85	90	2
CCOc1ccc(Nc2nc(N(C)c3ccccc3)nc(N)c2[N+](=O)[O-])cc1	28	63	94	102	199*	-1
Cc1ccc(S(=O)(=O)N2CCOC2CNC(=O)C(=O)NCCN2CCOCC2)cc1 (configuration not stated)	101	105	92	108	92	12
CCOC(=O)c1cnc2c(-c3ccccc3OC)c(C)nn2c1C	115	107	107	112	110	-4
CCOC(=O)c1c(C)[nH]c(C)c1C(=O)COC(=O)c1cc2ccccc2cc1O	104	112	127	154*	152	6
O=C1CSC(c2cn(-c3ccccc3)nc2-c2ccc3c(c2)OCCO3)N1CCN1CCOCC1 (configuration not stated)	28	37*[may fluoresce violet]	95	?	351*[may fluoresce violet]	16
COc1cc(C(=O)NCc2nnc(SCC(=O)Nc3cc(C)on3)o2)cc(OC)c1OC	94	95	90	94	92	-1
OC(COc1ccccc1Cl)CN1CCN(CC(O)COc2ccccc2Cl)CC1 (configuration not stated)	104	98	?	?	?	14
CC(C)(C)c1ccc(C(=O)NCC(=O)N/N=C/c2cccnc2)cc1	100	103	99	98	105	5
SMILES	AGP1-GFP MLPCN	RPL19A-GFP yeast	LAP4-GFP MLPCN	CIT2 TOR yeast	MEP2-GFP yeast	VLA-4 inh
COc1ccc(S(=O)(=O)N2CCOCC2)cc1NS(=O)(=O)c1ccc(F)c(F)c1	56	98	99	80	104	9
O=C(OC(c1ccc(NS(=O)(=O)c2ccccc2)cc1)(C(F)(F)F)C(F)(F)F)c1ccccc1	91	98	112	92	194*	13
CSc1cccc(NC(=O)C2CCCN(S(=O)(=O)c3cccs3)C2)c1 (configuration not stated)	?	16*[may fluoresce violet]	?	?	?	3
O=C(CNC(=O)c1ccco1)OCN1C(=O)c2ccccc2C1=O	28	66	98	?	269*[may fluoresce violet]	0
COc1ccc(CNC(=O)c2c(O)c3cccc4c3n(c2=O)CCC4)cc1OC	·	38*[may fluoresce violet]	88	?	295*[may fluoresce violet]	13
O=C1NC(c2cccc([N+](=O)[O-])c2)Oc2ccccc21 (configuration not stated)	95	95	98	94	101	-4
Cc1ccccc1N1C(=O)c2sc3nc4c(c(=O)n3c2C1=O)CCC4	86	94	161*	86	93	2
Cc1ccc(C)c(S(=O)(=O)N2CCCOC2CNC(=O)C(=O)NCCc2ccccc2)c1 (configuration not stated)	93	101	97	95	104	-15
N#CC(=Cc1ccc(O)cc1)C(N)=C(C#N)C#N	80	89	100	73	91	42
Clc1ccc(-c2nn3cnnc3s2)c(Cl)c1	?	45*[may fluoresce violet]	79	?	300*[may fluoresce violet]	3
O=[N+]([O-])c1ccc(CSc2nc3ccccc3[nH]2)cc1	93	99	97	88	98	36
Cc1nc(N2CCC(C)CC2)c2oc3ccccc3c2n1	·	49*[may fluoresce violet]	98	?	252*[may fluoresce violet]	8
C=CCn1c(Sc2ncc([N+](=O)[O-])s2)n[nH]c1=O	115	102	132	124	106	34
Oc1ccccc1-c1cc(-c2ccco2)[nH]n1	82	98	116	·	88	14
O=C1C(CSCc2ccccc2)NC(=S)N1c1ccccc1 (configuration not stated)	97	95	152*	91	87	15
Cc1ccccc1-c1cc(C(=O)NCc2cccc(Br)c2)nn1CC1CC(c2cccc([N+](=O)[O-])c2)=NO1 (configuration not stated)	103	96	112	101	101	7
CC(=O)c1cccc([N+](=O)[O-])c1	98	95	99	93	97	5
Cc1cc(=O)oc2c(C(=O)/C=C\c3cccs3)c(O)ccc12	96	104	152*	93	92	2
Clc1ccc(SCc2cc(-c3ccccc3)on2)cc1	?	53	83	?	218*[may fluoresce violet]	1
COc1cc(/C=C/C(=O)c2c(O)ccc3c(C)cc(=O)oc23)ccc1O	88	89	160*	61	91	16
COc1ccsc1C(=O)NCCN1CCOCC1	123	94	108	168*[may fluoresce green]	109	-19
